Results published in PubChem BioAssay AID1159580 (chemical genetic matrix, 2015).
“And” between values parts separate entries of the source, which are not always exact repeats. Identical values can stand only once. In all, about 5,500 compounds went through this assay and about 2,000 (36%) were called active. About 18% were inconclusive and are not listed. Rule as the data show it: active = normalized growth mostly below about 0.91 (no sharp cut-off); inconclusive = no clear call, values can overlap the other calls; inactive = mostly above about 0.92. The list shows a part of the results.

Experiment: chemical genetic growth profiling, strain panel (AID 1159580);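 also: tested at 20 µM; growth read once vehicle control cultures reached saturation at 30 °C; 1 = growth at the plate median or of vehicle wells; lower values mean less growth of the strain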
Conditions: S. cerevisiae deletion strains, growth OD

Measured: normalized growth

CC(=O)OC(C)C[N+](C)(C)C (stereo not given)
inactive: locus YAL013W, strain DEP1, stronger effect = lower value 1.02 and 1 | locus YAL021C, strain ccr4, stronger effect = lower value 1 | locus YAL026C, strain drs2, stronger effect = lower value 1 | locus YAL030W, strain snc1, stronger effect = lower value 1 | locus YAL040C, strain CLN3, stronger effect = lower value 0.999 | locus YBL061C, strain skt5, stronger effect = lower value 1.01 | locus YBR009C, strain hhf1, stronger effect = lower value 1 | locus YBR021W, strain FUR4, stronger effect = lower value 1.03 | locus YBR023C, strain chs3, stronger effect = lower value 1 | locus YBR171W, strain sec66, stronger effect = lower value 0.994 | locus YBR229C, strain ROT2, stronger effect = lower value 1.01 | locus YBR231C, strain swc5, stronger effect = lower value 0.991 | locus YBR279W, strain paf1, stronger effect = lower value 1 | locus YCL011C, strain gbp2, stronger effect = lower value 1.01 | locus YCL016C, strain dcc1, stronger effect = lower value 1.01 | locus YCL029C, strain bik1, stronger effect = lower value 1.01 | locus YCL061C, strain MRC1 (second series), stronger effect = lower value 1 | locus YCL069W, strain vba3, stronger effect = lower value 1 | locus YCR088W, strain abp1, stronger effect = lower value 1.01 | locus YDL005C, strain med2, stronger effect = lower value 1.02 | locus YDL035C, strain GPR1, stronger effect = lower value 1.03 | locus YDL040C, strain nat1, stronger effect = lower value 1 | locus YDL074C, strain BRE1, stronger effect = lower value 1.01 | locus YDL101C, strain DUN1, stronger effect = lower value 1 | locus YDL134C, strain PPH21, stronger effect = lower value 1.02 | locus YDL185W, strain tfp1, stronger effect = lower value 1.02 | locus YDL192W, strain arf1, stronger effect = lower value 1.02 | locus YDR001C, strain nth1, stronger effect = lower value 0.993 | locus YDR069C, strain doa4, stronger effect = lower value 0.988 | locus YDR101C, strain arx1, stronger effect = lower value 0.996 | locus YDR137W, strain rgp1, stronger effect = lower value 0.99 | locus YDR150W, strain NUM1, stronger effect = lower value 1.02 and 0.997 | locus YDR159W, strain sac3, stronger effect = lower value 1 | locus YDR162C, strain NBP2, stronger effect = lower value 1.05 | locus YDR195W, strain ref2 0.982 | locus YDR297W, strain sur2, stronger effect = lower value 1 | locus YDR318W, strain mcm21, stronger effect = lower value 1.01 | locus YDR334W, strain swr1, stronger effect = lower value 0.997 | locus YDR335W, strain msn5, stronger effect = lower value 0.998 | locus YDR363W, strain ESC2, stronger effect = lower value 0.965 | locus YDR388W, stronger effect = lower value 1.02 | locus YDR392W, strain spt3, stronger effect = lower value 1 | locus YDR502C, strain sam2, stronger effect = lower value 1.01 | locus YEL003W, strain gim4, stronger effect = lower value 1.01 | locus YEL037C, strain rad23, stronger effect = lower value 1 | locus YEL061C, strain CIN8 (second series), stronger effect = lower value 0.995 | locus YEL061C, strain CIN8, stronger effect = lower value 1.01 | locus YER002W, strain NOP16, stronger effect = lower value 0.981 | locus YER015W, strain faa2, stronger effect = lower value 0.988 | locus YER016W, strain bim1, stronger effect = lower value 0.994 | locus YER110C, stronger effect = lower value 1.02 | locus YER111C, strain swi4, stronger effect = lower value 1.01 | locus YER155C, strain BEM2 (second series), stronger effect = lower value 0.992 | locus YER155C, strain BEM2, stronger effect = lower value 1.01 | locus YER167W, strain BCK2, stronger effect = lower value 1.02 | locus YFR010W, strain ubp6, stronger effect = lower value 0.989 | locus YGL078C, strain dbp3, stronger effect = lower value 1.02 | locus YGL086W, strain mad1, stronger effect = lower value 1 | locus YGL167C, strain pmr1, stronger effect = lower value 1.01 | locus YGL173C, strain kem1, stronger effect = lower value 1 | locus YGL227W, strain vid30, stronger effect = lower value 0.986 | locus YGL240W, strain doc1, stronger effect = lower value 0.985 | locus YGL248W, strain PDE1, stronger effect = lower value 0.99 | locus YGL253W, strain hxk2, stronger effect = lower value 1 | locus YGR135W, strain pre9, stronger effect = lower value 1.06 | locus YGR252W, strain gcn5, stronger effect = lower value 1.04 | locus YHR013C, strain ard1, stronger effect = lower value 1.02 | locus YHR027C, strain rpn1, stronger effect = lower value 1 | locus YHR030C, strain SLT2, stronger effect = lower value 1.01 and 1.02 | locus YHR079C, strain IRE1 (second series), stronger effect = lower value 1.01 | locus YHR079C, strain IRE1, stronger effect = lower value 1 | locus YHR094C, strain hxt1, stronger effect = lower value 1.02 | locus YHR129C, strain ARP1, stronger effect = lower value 1 | locus YHR142W, strain chs7, stronger effect = lower value 1.01 | locus YHR200W, strain rpn10, stronger effect = lower value 1.02 | locus YIL066C, strain RNR3, stronger effect = lower value 1.02 | locus YIL073C, strain SPO22, stronger effect = lower value 1.13 | locus YIL125W, strain kgd1, stronger effect = lower value 1.01 | locus YIR030C, strain dcg1, stronger effect = lower value 1.01 | locus YJL092W, strain hpr5, stronger effect = lower value 0.993 | locus YJL095W, strain BCK1 (second series), stronger effect = lower value 1.01 | locus YJL095W, strain BCK1, stronger effect = lower value 1.02 and 1.03 | locus YJL115W, strain asf1, stronger effect = lower value 0.995 | locus YJL129C, strain trk1, stronger effect = lower value 0.987 | locus YJL134W, strain LCB3, stronger effect = lower value 1.01 | locus YJL154C, strain vps35, stronger effect = lower value 1.01 | locus YJL164C, strain tpk1, stronger effect = lower value 1.01 | locus YJL166W, strain qcr8, stronger effect = lower value 0.976 | locus YJL168C, strain set2, stronger effect = lower value 1.01 | locus YJL187C, strain SWE1 (second series), stronger effect = lower value 1.02 | locus YJL187C, strain SWE1, stronger effect = lower value 1.01 | locus YJR043C, strain POL32, stronger effect = lower value 1.02 | locus YJR066W, strain TOR1, stronger effect = lower value 0.985 | locus YJR075W, strain HOC1, stronger effect = lower value 1.02 | locus YKL009W, strain mrt4, stronger effect = lower value 1.04 | locus YKL068W, stronger effect = lower value 1.02 | locus YKL085W, strain MDH1 (second series), stronger effect = lower value 1.01 | locus YKL085W, strain MDH1, stronger effect = lower value 1.01 | locus YKL160W, strain elf1, stronger effect = lower value 0.987 | locus YKL190W, strain CNB1, stronger effect = lower value 1.02 | locus YKR001C, strain vps1, stronger effect = lower value 1.02 | locus YKR026C, strain gcn3, stronger effect = lower value 0.985 | locus YKR091W, strain srl3, stronger effect = lower value 0.996 | locus YLL001W, strain dnm1, stronger effect = lower value 0.97 | locus YLL026W, stronger effect = lower value 0.989 | locus YLL041C, strain sdh2, stronger effect = lower value 1.01 | locus YLR027C, strain aat2, stronger effect = lower value 0.989 | locus YLR039C, strain RIC1, stronger effect = lower value 1.06 | locus YLR058C, strain SHM2, stronger effect = lower value 1.01 | locus YLR102C, strain apc9, stronger effect = lower value 1 | locus YLR113W, strain HOG1, stronger effect = lower value 0.981 | locus YLR221C, strain rsa3, stronger effect = lower value 1 | locus YLR258W, strain gsy2, stronger effect = lower value 1 | locus YLR262C, strain YPT6 (second series), stronger effect = lower value 0.994 | locus YLR262C, strain YPT6, stronger effect = lower value 1.05 | locus YLR268W, strain sec22, stronger effect = lower value 1.01 | locus YLR320W, strain mms22, stronger effect = lower value 0.999 | locus YLR330W, strain CHS5, stronger effect = lower value 1.01 | locus YLR342W, strain FKS1 (second series), stronger effect = lower value 1.05 | locus YLR342W, strain FKS1, stronger effect = lower value 1 | locus YLR357W, strain rsc2, stronger effect = lower value 0.981 | locus YLR370C, strain arc18, stronger effect = lower value 1 | locus YLR371W, strain rom2, stronger effect = lower value 1.01 | locus YLR384C, strain iki3, stronger effect = lower value 0.996 | locus YLR418C, strain cdc73, stronger effect = lower value 1.06 | locus YML016C, strain PPZ1, stronger effect = lower value 0.999 | locus YML032C, strain rad52, stronger effect = lower value 1.01 | locus YML120C, strain ndi1, stronger effect = lower value 1 | locus YML124C, strain tub3, stronger effect = lower value 1.01 | locus YMR058W, strain fet3, stronger effect = lower value 0.991 | locus YMR078C, strain ctf18, stronger effect = lower value 1.02 | locus YMR125W, strain sto1, stronger effect = lower value 0.993 | locus YMR129W, stronger effect = lower value 0.993 | locus YMR205C, strain PFK2, stronger effect = lower value 1 | locus YMR223W, strain ubp8, stronger effect = lower value 1.07 | locus YMR231W, strain pep5, stronger effect = lower value 0.994 | locus YMR307W, strain GAS1, stronger effect = lower value 1.03 | locus YNL067W, strain RPL9B, stronger effect = lower value 1.02 | locus YNL071W, strain lat1, stronger effect = lower value 0.999 | locus YNL153C, strain GIM3, stronger effect = lower value 1.01 | locus YNL175C, strain NOP13, stronger effect = lower value 1.01 | locus YNL183C, strain NPR1, stronger effect = lower value 0.969 | locus YNL197C, strain WHI3, stronger effect = lower value 1 | locus YNL209W, strain ssb2, stronger effect = lower value 1 | locus YNL224C, strain SQS1, stronger effect = lower value 0.983 | locus YNL233W, strain BNI4, stronger effect = lower value 1.01 | locus YNL248C, strain rpa49, stronger effect = lower value 0.988 | locus YNL250W, strain rad50, stronger effect = lower value 1.05 | locus YNL271C, strain bni1, stronger effect = lower value 1.02 | locus YNL298W, strain CLA4, stronger effect = lower value 1.02 | locus YNL307C, strain MCK1, stronger effect = lower value 1.03 | locus YNL322C, strain KRE1 (second series), stronger effect = lower value 1.01 | locus YNL322C, strain KRE1, stronger effect = lower value 1.01 | locus YNR049C, strain mso1, stronger effect = lower value 1.01 | locus YNR052C, strain pop2, stronger effect = lower value 1.01 | locus YOL012C, strain htz1 1.09 | locus YOL147C, strain pex11, stronger effect = lower value 1.02 | locus YOR001W, strain rrp6, stronger effect = lower value 0.987 | locus YOR061W, strain CKA2, stronger effect = lower value 1.01 | locus YOR069W, strain VPS5, stronger effect = lower value 1.01 | locus YOR070C, strain gyp1, stronger effect = lower value 1 | locus YOR080W, strain dia2, stronger effect = lower value 1.01 | locus YOR083W, strain WHI5 (second series), stronger effect = lower value 1 | locus YOR083W, strain WHI5, stronger effect = lower value 0.977 | locus YOR106W, strain vam3, stronger effect = lower value 0.994 | locus YOR136W, strain idh2, stronger effect = lower value 1.01 | locus YOR144C, strain elg1, stronger effect = lower value 1.01 | locus YOR184W, strain ser1, stronger effect = lower value 1.02 | locus YOR231W, strain MKK1, stronger effect = lower value 0.947 | locus YOR265W, strain rbl2, stronger effect = lower value 1 | locus YOR270C, strain vph1, stronger effect = lower value 1.02 | locus YOR290C, strain snf2, stronger effect = lower value 0.989 | locus YOR316C, strain cot1, stronger effect = lower value 1.01 | locus YPL051W, strain arl3, stronger effect = lower value 0.999 | locus YPL055C, strain LGE1, stronger effect = lower value 1.02 | locus YPL078C, strain atp4, stronger effect = lower value 0.981 | locus YPL106C, strain sse1, stronger effect = lower value 1.01 | locus YPL240C, strain hsp82, stronger effect = lower value 1 | locus YPL241C, strain CIN2, stronger effect = lower value 1 | locus YPL256C, strain CLN2, stronger effect = lower value 1.03 | locus YPR119W, strain clb2, stronger effect = lower value 1.01 | locus YPR141C, strain kar3, stronger effect = lower value 1.01 | locus YPR163C, strain tif3, stronger effect = lower value 1.02 | locus YPR167C, strain met16, stronger effect = lower value 1.01 | strain wtn01, stronger effect = lower value 1
